Screens (PubChem BioAssay)
HADH2 inh – inhibitors of human HADH2 dehydrogenase. AID 886. 73,000 compounds, 3.4% hits. recombinant HADH2, NADH fluorescence, beta-hydroxybutyryl-CoA. Q99714. Potency, µM (highest dose often 57.1 µM), actives largely listed as inhibitors; note: nearly all actives have a fitted effect of over 60% in size
Target sequence (Q99714 whole entry, looked up, one chain of several): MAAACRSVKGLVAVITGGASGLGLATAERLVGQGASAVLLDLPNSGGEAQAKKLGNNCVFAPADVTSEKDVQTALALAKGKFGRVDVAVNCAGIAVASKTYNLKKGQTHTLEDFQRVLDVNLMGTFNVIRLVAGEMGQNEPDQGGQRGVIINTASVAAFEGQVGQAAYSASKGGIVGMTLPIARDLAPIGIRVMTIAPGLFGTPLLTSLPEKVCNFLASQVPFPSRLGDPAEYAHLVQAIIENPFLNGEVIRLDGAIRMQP
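Buffer 100 mM Tris-HCl pH 9.0/0.01% Tween-20; HADH2 20 nM; NAD+ 1 mM; beta-hydroxybutyryl-CoA 90 uM (all final). 15 min cpd preincubation, RT.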
CRE Fsk mod – modulators of forskolin-stimulated CRE signaling in CHO cells; CHO CRE-bla reporter (cAMP response element driving beta-lactamase), forskolin EC10, beta-lactamase ratio; Potency, µM (highest dose often 38.2 µM), actives largely listed as activators; 71,000 compounds, 2.5% hits; AID 662; active = well fitted activation curve with a large enough effect in the signal ratio, with a control signal flat, not every such curve was filed as active; inconclusive = small, poorly fitted or top-dose-only effect, or effect the other way, or a change in a side signal; the % refers to the signal ratio
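CHO CRE-bla cells, overnight plating in Opti-MEM with 0.5% dialyzed FBS; cpd titration + EC10 NKH 477, 3 h 37 °C; CCF4 2 h RT; ex 405/em 460 vs 530 ratio → %Activity, AC50.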
AID923 – qHTS Assay for Allosteric/Competitive Inhibitors of Caspase-1: Spectroscopic Profiling in AFC Spectral Region; Potency, µM (series often up to 57.5 µM), most hits filed as activators; compound fluorescence, AFC spectral region (405/520 nm); AID 923, 2007; 75,000 compounds, 1.1% hits
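Titrations up to 57 uM read every 20 sec for 3 min (405/520 nm) with 50 nM caspase 1 and 5 uM Ac-WEHD-AFC, pH 7.5 HEPES buffer. Fluorescence-vs-time intercept gave baseline, scaled against on-plate AFC standard.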
4-MU autofl – compound fluoresces in the 4-MU spectral region | AID 589 | max dye-equivalent concentration, M | 59,000 compounds, 11% hits | compound autofluorescence, 340/450 nm, 4-MU equivalents; active compounds read high; in the data active = max dye-equivalent concentration above about 10 nM; inconclusive = mostly about 1.1 nM to 9.6 nM
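Compounds in 100 mM Tris, pH 8.0, sat 15 min at room temperature before fluorescence was read at 340 nm excitation/450 nm emission; a per-plate six-point 4-MU standard curve converted signals to dye-equivalent concentration at each compound concentration.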
A350 autofl – compound fluoresces in the Alexa 350 spectral region | Compound autofluorescence, 340/450 nm, Alexa 350 dye-equivalents; active compounds read high | max dye-equivalent concentration, M | 59,000 compounds, 11% hits; in the data active = max dye-equivalent concentration above about 10 nM; inconclusive = mostly about 1.1 nM to 9.6 nM
HSD17B inh – inhibitors of human HSD17B10 dehydrogenase; Q99714; recombinant HSD17B10, NADH fluorescence kinetic; Potency, µM (series often up to 57.1 µM), hits mostly inhibitors; 75,000 compounds, 7.6% hits; AID 893;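 note: the protocol describes HADH2 (HSD17B10) and not the HSD17B4 of the title; nearly all actives have a fitted effect of over 70% in size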
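Activity followed as NADH fluorescence increase (ex 360, em 450 nm) every 30 seconds for 4 min, using final 90 uM beta-hydroxybutyryl CoA and 1 mM NAD+. Recombinant His-tagged enzyme, 20 nM, pH 9.0 Tris buffer, 15 min compound preincubation.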
A number is an active result; - = inactive; ? = inconclusive; . = no result given; [ ] = dose if it differs, or a comment. Hits are enriched below; roughly 14% of the tested compounds scored in any of these assays. Unless noted, calls come from the whole dose curve; as a rule, active = well fitted curve in the direction sought with a large enough effect; inconclusive = small, poorly fitted or top-dose-only effect, or another doubt; inactive = no such curve, though single readings can be large; an effect the other way counts as inactive or inconclusive.

SMILES | HADH2 inh | CRE Fsk mod | AID923 | 4-MU autofl | A350 autofl | HSD17B inh
Cc1cc(C(=O)N2CCC3(CC2)OCCO3)cs1 | - | - | - | - | - | -
CC[C@H]1CN2CC[C@@H]1C[C@@H]2[C@H](O)c1ccnc2ccccc12 | - | ? | . | - | - | .
NC[C@@H]1O[C@@H](O[C@H]2[C@@H](O)[C@H](O[C@@H]3[C@H](O)[C@H](N)C[C@H](N)[C@H]3O[C@@H]3O[C@@H](CO)[C@H](O)[C@H](O)[C@@H]3N)O[C@H]2CO)[C@H](N)[C@H](O)[C@@H]1O | ? | - | - | - | - | -
CN1CCc2cc(O)cc3c2[C@H]1Cc1ccc(O)c(O)c1-3 | 1.58µM | - | - | 2.72e-08M | 2.5e-08M | 25.1µM
O=C(O)C(Cl)Br (centres undefined) | - | - | - | . | . | -
CCCCn1cnc2cc(NCc3cccc(OC)c3O)ccc21 | - | ? | - | - | - | 31.6µM
C[C@@H]1[C@@H](C)N1C[C@H](O)Cn1ccnc1[N+](=O)[O-] (some centres undefined) | -[11.4 µM] | -[7.6 µM] | -[11.5 µM] | - | - | -[11.4 µM]
COc1cc2ccc(=O)oc2c2ccoc12 | . | . | - | . | . | 6.31µM
C=CCN1CCc2cccc3c2[C@@H]1Cc1ccc(O)c(O)c1-3 | 0.316µM | - | - | ? | ? | 25.1µM
CCC1(C)Cc2ccccc2-c2c1c(=O)n(Cc1ccccc1)c1nnnn21 (centres undefined) | - | ? | - | - | - | 6.31µM
CC[C@@H]1[C@H]2CCCCN3[C@@H]2[C@@H](C[C@H]3[C@@H]2C[C@H](C)C(=O)O2)[C@@H]2[C@H]1OC(=O)[C@H]2C | ? | ? | . | - | - | .
CCCN1CCc2cc(O)cc3c2[C@H]1Cc1ccc(O)c(O)c1-3 | 3.16µM | ? | - | 1.79e-08M | 1.64e-08M | 25.1µM
N#CS.N=C=S.N=C=S.[Cu].[NH2-].[NH2-].[NH2-].[NH2-].c1ccc2ncccc2c1 | -[11.4 µM] | -[7.6 µM] | -[11.5 µM] | - | - | -[11.4 µM]
O=C(O)c1cc[c]([Hg][S]c2ncnc3nc[nH]c23)cc1 | 2.51µM | -[7.6 µM] | -[11.5 µM] | - | - | 0.199µM
COc1ccc(C[C@@H]2C(=O)N[C@H](C)C(=O)N(C)[C@@H]3C(=O)N(C)[C@@H](Cc4ccc(O)c(c4)Oc4ccc(cc4)[C@H]3O)C(=O)N[C@@H](C)C(=O)N[C@H](C)C(=O)N2C)cc1 | -[11.4 µM] | ? | -[11.5 µM] | - | - | -[11.4 µM]
CCCN(CCC)C(=O)Cc1c(-c2ccc(Cl)cc2)nc2c(Cl)cc(Cl)cn12 | - | - | - | - | - | -
CN1CCc2cc(Cl)c(O)cc2[C@H]2c3ccccc3CC[C@@H]21 | - | . | - | . | . | -
C=CCn1c(O)c(C(C)=NCc2cccnc2)c(=O)[nH]c1=O | - | ? | - | - | - | -
CCOc1cc(-c2nc3c(C)cccn3c2NCC2CCCO2)ccc1O (centres undefined) | 20µM | ? | - | 5.28e-07M | 8.77e-07M | 25.1µM
Cc1ccc(-c2nc3ccc(C)cn3c2CC(=O)N(C)C)cc1 | . | . | - | . | . | 31.6µM
Cc1cc[c]([Sb]2[O][C@H]([C@H](O)[C@H](O)C(=O)O)[C@@H](CO)[O]2)cc1 | -[11.4 µM] | -[7.6 µM] | -[11.5 µM] | - | - | -[11.4 µM]
COc1cc2c3cc1Oc1c(OC)c(OC)cc4c1[C@@H](Cc1ccc(O)c(c1)Oc1ccc(cc1)C[C@@H]3N(C)CC2)N(C)CC4 | - | - | - | - | - | 31.6µM
O=C(O)[C@H]1[C@H](C(=O)O)[C@H]2CC[C@@H]1O2 | - | ? | - | - | - | -
Cc1ccc2cc3cc(C(=O)N4CCC5(CC4)OCCO5)oc3nc2c1 | 25.1µM | - | - | 1.28e-08M | 1.2e-08M | 12.6µM
COC(=O)[C@H](N)CCCN=C(N)N[N+](=O)[O-] | - | - | - | - | - | -
C[C@@H]1[C@H]2C=C[C@@H]1[C@@H](c1c3ccc(=O)c(O)c-3oc3c(O)c(O)ccc13)[C@@H]2C(=O)O | 0.794µM | -[7.6 µM] | -[11.5 µM] | - | - | 1µM
Clc1cccc(C(Cl)(Cl)Cl)n1 | - | - | - | . | . | -
C=CCn1c(O)c(C(C)=NCc2cc(OC)cc(OC)c2)c(=O)[nH]c1=O | - | ? | - | 1.86e-08M | 2.48e-08M | -
